# High-throughput results from PubChem.
# An excerpt weighted towards active compounds, which were near 4% of everything screened.
# Wnt act = Wnt/beta-catenin pathway activation; Wnt/beta-catenin reporter cell assay, activator, plate reader; activation, % at 9.35 µM; actives 1.2% (n = 300,000); in the data active = activation above about 30%, passing the limit was not always enough;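 also: 0% = neutral control wells and 100% = positive control wells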
# PAX8 inh HTS = lowers PAX8-driven luciferase in RMG-I cells; actives 1.2% (n = 360,000); RMG-I TPO-luciferase reporter, SteadyGlo, 24 h; inhibition, % at 12.6 µM; AID 652154;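 active = mean replicate inhibition at least 60% with every replicate also reaching 60%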;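 also: luciferase light reporting Pax8 driven TPO promoter activity; plate controls were median of neutral control wells for no effect and mitoxantrone controls for full effect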
# TRPM1 prom inh = inhibitors of MITF-driven TRPM1 promoter in melanoma cells; SK-MEL-5 TRPM1 promoter luciferase, 24 h; inhibition, % at 12.5 µM; actives 0.83% (n = 330,000);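 active = mean inhibition across replicates of 60% or more, whatever share of single replicates reaches that level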
# MITF TRPM1 HTS = MITF TRPM1 promoter activation in melanoma cells. SK-MEL-5 TRPM1-promoter luciferase, 24 h; % of positive control, neutral wells = 0. activation, % at 12.5 µM. actives 0.75% (n = 300,000). AID 588334;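 active = mean activation of at least 80% with every replicate also reaching 80%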;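 also: 0% = neutral control wells and 100% = parthenolide positive control wells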
# esBAF inh = blocks esBAF chromatin remodeling in mouse ES cells | Bmi1-luciferase knock-in reporter, 24 h; 100% = twice the neutral-well signal | reporter increase, % at 12.5 µM | actives 2% (n = 350,000); in the data active = activation above about 40%;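 also: 0% = median of the plate's neutral control wells and 100% = double that signal; a rise in the Bmi1 reporter signal indicates esBAF inhibition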
# EWS-Fli block = blocks EWS/Fli oncoprotein-driven transcription; A673 NR0B1-luciferase reporter, viability-normalised; inhibition, % at 12.6 µM; actives 0.67% (n = 350,000);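 active = mean inhibition of at least 50% after viability correction, with every replicate also passing that limit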;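 also: firefly luciferase signal divided by Alamar Blue viability fluorescence both relative to DMSO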
# Numbers without * were called inactive; u = inconclusive; x = no result given.
SMILES,Wnt act,PAX8 inh HTS,TRPM1 prom inh,MITF TRPM1 HTS,esBAF inh,EWS-Fli block
COc1ccc(CN(C)C[C@@H]2OCCCC[C@@H](C)Oc3ccc(NC(=O)Nc4ccc(C(F)(F)F)cc4)cc3C(=O)N([C@@H](C)CO)C[C@H]2C)cc1,x,98*,x,x,-11,71*
O=C(Nc1nccs1)c1ccc(-c2cccc([N+](=O)[O-])c2)o1,60*,-170,-54,59,67*,-104
COC(=O)c1sccc1NC(=O)Nc1ccc(C)cc1,-2,4,-19,20,44*,-15
O=C(N[C@@H]1CC[C@H](CCNS(=O)(=O)c2ccc(F)cc2)O[C@@H]1CO)C1CCC1,x,2,x,x,0,2
Cc1cc(C)n2nc(SCC3COc4ccccc4O3)nc2n1 (centres undefined),7,-81,-48,x,63*,x
O=C(Nc1ccccc1F)N[C@H]1CC[C@@H](CCNS(=O)(=O)c2ccc(Cl)cc2)O[C@H]1CO,x,19,x,x,9,-5
O=C1C(Cl)=C(Nc2ccccc2)C(=O)c2ccccc21,x,-12,90*,-89,x,x
COc1ccc(NC(=O)c2cccnc2Nc2ccc(OC)cc2)cc1,x,x,-4,4,8,x
C[C@H]1CN([C@@H](C)CO)C(=O)CCCn2nncc2CO[C@H]1CN(C)Cc1ccc(C(F)(F)F)cc1,x,x,x,x,-2,6
CCN1C(=O)/C(=C/C=C2/Sc3ccccc3N2CCO)SC1=S,32*,-16,10,-13,-8,-40
C[C@@H]1CN([C@H](C)CO)C(=O)c2cc(NS(=O)(=O)c3ccccc3)ccc2O[C@@H](C)CCCCO[C@@H]1CN(C)CC1CCCCC1,x,89*,x,x,-2,10
COc1cccc(NC(=O)n2ncc3c(C)cccc32)c1,45*,-127,-13,9,-35,u
Cc1cc(C)nc(SC2=CS(=O)(=O)c3ccccc32)n1,7,47,7,x,7,x
COc1ccc(NC(=O)Nc2ccc3c(c2)CC(=O)N([C@H](C)CO)C[C@H](C)[C@@H](CN(C)C(=O)NC2CCCCC2)O3)cc1,x,-5,x,x,0,-4
CCOC(=O)N/N=C\c1ccc([N+](=O)[O-])o1,-16,x,20,-24,-7,x
CN(C)c1ccc(N=Nc2cccc(F)c2)cc1,52*,-117,-47,49,-8,-96
O=C(C1CCCCC1)N1C[C@H]2[C@@H](c3ccccc31)[C@H](CO)N2CC1CCOCC1,x,8,x,x,2,4
COC(=O)c1ccc(-c2ccc([C@H]3[C@H]4C=CC[C@@H](C)[C@@H]4C(=O)N3Cc3ccccc3)c(F)c2)cc1,-12,19,x,x,59*,17
Cc1ccc(-c2cc(N)n[nH]2)cc1,x,x,-4,4,6,x
CCOc1ccc2c(=O)c(Oc3ccccc3OCC)coc2c1,0,-100,-51,56,64*,x
O=C(O)c1ccccc1-c1cc2ccccc2[nH]1,5,-16,11,x,x,-6
COc1cccc(NC(=O)N[C@@H]2CC[C@H](CC(=O)N3CCCCC3)O[C@@H]2CO)c1,x,-5,x,x,1,-7
O=C(COc1ccc(F)cc1Br)N1CCc2ccccc21,72*,-266,-42,17,24,x
O=C(N/N=C/c1ccc[nH]1)c1ccccc1OCc1ccc(F)cc1,-3,12,9,-4,-3,2
Cc1ccc(S(=O)(=O)Nc2ccc3c(c2)C(=O)N([C@@H](C)CO)C[C@H](C)[C@@H](CN(C)S(=O)(=O)c2ccccc2)OCCCC[C@H](C)O3)cc1,x,57,x,x,-4,5
SMILES,Wnt act,PAX8 inh HTS,TRPM1 prom inh,MITF TRPM1 HTS,esBAF inh,EWS-Fli block
C[C@@H]1CN([C@@H](C)CO)C(=O)c2cc(NC(=O)CCC(F)(F)F)ccc2O[C@H]1CN(C)S(=O)(=O)c1cn(C)cn1,x,x,x,x,-5,-2
O=c1[nH]c2c(s1)C=Nc1ccccc1N2,u,x,14,-13,54*,x
COc1cccc(NC(=O)Nc2ccc3c(c2)C(=O)N(C)C[C@H](OC)[C@@H](C)CN(C)[C@@H](C)CO3)c1,x,3,x,x,1,-8
Cc1ccccc1OCC(=O)O/N=C(\N)c1ccncc1,18,-154,-54,48,58*,-80
COC(=O)C1C(=O)C=C(Nc2ccc(F)cc2)CC1c1ccc(OC)cc1 (centres undefined),17,-56,-17,17,x,x
CCCCCc1ccc(OCCCC[n+]2ccc(C)cc2)c(CCCCC)c1,-5,74*,101*,-100,x,33
CCN1CCN(c2cc(C)c3cc(NC(=O)c4cc(OC)cc(OC)c4)ccc3n2)CC1,32*,-40,-11,7,12,-172
CC=Cc1ccc2n(c1=O)C[C@@H]1[C@@H](CO)[C@H](C(=O)N[C@@H](C)c3ccccc3)[C@H]2N1Cc1cccnc1 (mixture of isomers),x,-5,x,x,1,0
C#CC(=O)CC1(CN(Cc2ccccc2)C(=O)OC(C)(C)C)CCCCC1,8,76*,5,-5,7,15
CC(C)NC(=O)N1CC2(C1)[C@H](c1ccccc1)[C@@H](CO)N2Cc1cccnc1,x,x,x,x,x,0
COc1ccccc1S(=O)(=O)N(C)C[C@@H]1Oc2cc(C#CCC(C)C)ccc2S(=O)(=O)N([C@H](C)CO)C[C@@H]1C,-3,27,x,x,0,17
Cc1cc(C)nc(Nc2n[nH]c(-c3ccccc3C)n2)n1,14,-152,-57,58,x,-91
CCOC(=O)c1c2c(n(C)c1C)C(=O)C(=O)c1ccc(Br)cc1-2,x,x,87*,x,-80,x
C[C@H](CO)N1C[C@H](C)[C@@H](CN(C)Cc2ccc(-c3ccccc3)cc2)Oc2c(NS(=O)(=O)c3ccc(F)cc3)cccc2C1=O,-7,-7,-7,7,19,-3
